Laboratory results taken from the supplement of paper PMC3334620.
Whole data set: some 33,000 sequences, median “E-score (-0.5 to 0.5)” near -0.035, cut for the highest 2% near 0.34. Many of the other results were omitted from the sample, so the highest values are more common in it than they were.

Each sequence was assayed against T1, Mot3 (UniProt P54785) (assay: PBM E-score (8-mer binding enrichment) (E-score (-0.5 to 0.5)); higher = stronger / more preferred TF binding). Conditions: protein concentration: 200 nM; construct: GST-full length.
T1 sequence: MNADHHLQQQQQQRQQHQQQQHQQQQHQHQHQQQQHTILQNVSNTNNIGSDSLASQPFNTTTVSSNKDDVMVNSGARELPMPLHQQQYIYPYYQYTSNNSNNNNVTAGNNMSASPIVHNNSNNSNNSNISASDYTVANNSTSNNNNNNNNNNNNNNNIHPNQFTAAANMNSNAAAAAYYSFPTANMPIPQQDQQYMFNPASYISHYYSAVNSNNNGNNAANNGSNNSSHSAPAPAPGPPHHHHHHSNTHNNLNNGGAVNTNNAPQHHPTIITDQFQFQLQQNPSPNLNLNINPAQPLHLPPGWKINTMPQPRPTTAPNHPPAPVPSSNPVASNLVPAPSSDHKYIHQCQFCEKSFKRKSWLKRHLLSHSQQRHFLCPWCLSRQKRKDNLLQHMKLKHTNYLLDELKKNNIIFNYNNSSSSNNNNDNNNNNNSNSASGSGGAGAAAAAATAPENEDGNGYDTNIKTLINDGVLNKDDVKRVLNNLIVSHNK
Method: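 Universal 'all 10-mer' protein binding microarrays (Agilent AMADID 015681) probed with GST-tagged S. cerevisiae TFs (full-length or DBD) made by in vitro transcription/translation (PURExpress), about 100-200 nM. Bound TF was detected with fluorescent anti-GST. Each ungapped 8-mer (which stands for itself and its reverse complement) is scored by the PBM enrichment score (E-score), a modified Wilcoxon-Mann-Whitney statistic from -0.5 to +0.5, computed with the Universal PBM Analysis Suite. Scale: above 0.35 generally sequence-specific binding.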

| Sequence | PBM E-score |
| --- | --- |
| GACGTGTA | 0.318 |
| AAGGTACC | 0.419 |
| ACATGTGA | 0.225 |
| ATAGGCTA | 0.0381 |
| AACACAAA | 0.22 |
| GCGCAAGC | -0.172 |
| CTTTGTAC | 0.193 |
| CGGGCCAC | -0.257 |
| CAAGGTAG | 0.0907 |
| TGGGCAAA | -0.0148 |
| CTGTAATA | 0.238 |
| ACGTCGCC | -0.00307 |
| GACAACAC | 0.261 |
| CTGTAATC | 0.111 |
| CTCATGTA | 0.359 |
| ATGCAAGG | -0.116 |
| ACAACGGG | 0.07 |
| AGGCACGA | 0.491 |
| CTAGGTCA | -0.135 |
| CGTACCTA | 0.395 |
| AATTTCCG | -0.0949 |
| GCCTCCGA | 0.0149 |
| GTAGCCTA | 0.177 |
| CTTGTTAA | 0.355 |
| AGAATCAC | -0.211 |

| Sequence | PBM E-score |
| --- | --- |
| ACATGATC | 0.385 |
| ATGTAACC | 0.166 |
| CGCTGAAA | 0.0848 |
| AGGATACT | -0.12 |
| CAAAGGCA | 0.479 |
| GGACAAAC | 0.0402 |
| GGCACGCC | 0.237 |
| ATGGCGAC | -0.254 |
| AGTGTTTA | 0.126 |
| AGGTACGA | 0.346 |
| GAGATTGA | -0.0729 |
| AGGAAAGC | 0.405 |
| CCTGTGAA | 0.254 |
| GGAGGCCA | -0.34 |
| AGGAAAAT | 0.416 |
| AACACACT | 0.22 |
| CGCGTTAA | 0.368 |
| ATGCCTTG | 0.267 |
| AGTTCGCG | -0.0658 |
| TACATAGA | 0.357 |
| ACGCACTG | 0.00111 |
| ATGTTTAA | 0.285 |
| ATGGGAGC | -0.193 |
| ACGCATCG | -0.0642 |
| ATGACACG | 0.384 |

| Sequence | PBM E-score |
| --- | --- |
| CATAGTGC | 0.117 |
| ACCTACCA | 0.12 |
| AACAGCAA | 0.0647 |
| ACAGCCAT | 0.172 |
| CTCGTCTA | -0.168 |
| ACTACACT | 0.181 |
| AAGGTAAT | 0.34 |
| ACCTGAAC | 0.0861 |
| GTCATGCA | 0.0879 |
| AAATGCAC | 0.0764 |
| GTCGGGAA | -0.104 |
| GTCGTGCA | 0.0491 |
| ACCAGCCA | -0.131 |
| CGAAAAAG | 0.142 |
| TTCAGGAA | 0.337 |
| ATACACGA | 0.352 |
| AACCTTCA | 0.215 |
| AATTACAG | 0.27 |
| AAGGCAGG | 0.231 |
| ATGAATGG | -0.0783 |
| GGGAACCC | -0.279 |
| CAGACACC | -0.0175 |
| CAGCCCGG | -0.239 |
| CGATTACG | 0.123 |
| ATACCCGG | 0.0542 |

| Sequence | PBM E-score |
| --- | --- |
| CGACAGTA | -0.196 |
| CTGCTGCA | -0.0263 |
| GAATTACA | 0.366 |
| TAGGGGGA | -0.264 |
| CCTGAACC | 0.206 |
| ACAAGGCG | 0.109 |
| CACGCTGG | -0.0203 |
| ATTTCCAA | 0.0549 |
| CGCCACCC | -0.0907 |
| GCACACCA | 0.143 |
| AAAGATGC | 0.132 |
| GCCGTTAC | -0.13 |
| GCAAGACC | -0.0597 |
| CCATGTCG | 0.247 |
| GAGGCACA | 0.47 |
| CGTCGCAA | -0.149 |
| TTTACAAA | 0.331 |
| AACTACCG | -0.0555 |
| ATTGTAAA | 0.3 |
| ATTTCCCA | -0.0389 |
| ACCGGTTC | -0.148 |
| GAGGAACC | 0.255 |
| ACAGGAAG | 0.0333 |
| CGGCACGA | 0.00099 |
| GTCTCATA | -0.0702 |

| Sequence | PBM E-score |
| --- | --- |
| ATTAACAC | 0.384 |
| GAGAAGGC | 0.258 |
| ACGTCCAG | -0.0677 |
| AAGGTTAC | 0.0496 |
| GGGAGGAA | -0.11 |
| CAGGTACG | 0.409 |
| ACAACTGG | -0.229 |
| CCGTGTTC | 0.27 |
| CGGCACTA | -0.184 |
| AGGTACGC | 0.444 |
| ACAACGTG | 0.114 |
| ACCGCTCC | -0.258 |
| CATAGAAC | -0.0217 |
| AGAGCCTA | 0.177 |
| ATGCAAAT | 0.146 |
| GGGCGTAA | 0.135 |
| GCAGGCGA | 0.123 |
| ACGCGTAA | 0.317 |
| CGGTACCC | -0.277 |
| CGTACACG | 0.226 |
| GACAGGTA | 0.25 |
| TAATTATA | 0.206 |
| CATGTCGA | 0.351 |
| AACGACCG | -0.163 |
| GACAGGCC | -0.139 |

| Sequence | PBM E-score |
| --- | --- |
| TTCCTAAA | 0.408 |
| ATTACAGC | 0.127 |
| AGCCAAGG | -0.106 |
| ATAAAGCA | -0.12 |
| CCTAGGAA | 0.018 |
| AGATTACT | 0.101 |
| CGACTCAG | -0.219 |
| AGGTTGAT | -0.099 |
| CTAGGCTC | 0.043 |
| ATTACAAA | 0.347 |
| ATGTGCTG | 0.147 |
| ACGGAACC | 0.0959 |
| ATTACGTA | 0.354 |
| ACTTTCCG | -0.182 |
| ATTACATA | 0.406 |
| CGCAGGAC | -0.0456 |
| AGATGTTA | 0.158 |
| AACACGTC | 0.316 |
| CATTGGAG | -0.179 |
| CCCTACAG | -0.128 |
| GACATGCA | 0.203 |
| AAAAGGCG | 0.278 |
| CCGCGGGA | -0.23 |
| TGTAGGAA | 0.406 |
| CCTGCAAC | 0.144 |

| Sequence | PBM E-score |
| --- | --- |
| GCTGTTTA | -0.0345 |
| AACAGGAC | 0.19 |
| GTAGGAGA | -0.184 |
| TGCAGGCA | 0.484 |
| CCATGTAA | 0.411 |
| CCTAGGAC | -0.0674 |
| AGAGTGAT | 0.105 |
| TACATCTA | 0.227 |
| ACATGCGC | 0.251 |
| AGGGCCCT | -0.368 |
| GAAAAGGC | 0.228 |
| ATCGGCAT | -0.0895 |
| ACATGCCA | 0.304 |
| AAAGATGG | -0.0558 |
| AACACGGC | 0.257 |
| CGTTATAA | 0.15 |
| AGATTACA | 0.354 |
| TCCGGAGA | -0.297 |
| CGGTTTAC | 0.134 |
| AGTGTTAG | 0.0278 |
| GGTAGGAA | 0.313 |
| GAAGGGTA | 0.0495 |
| AAGGCACA | 0.492 |
| TCGATAGA | -0.0212 |
| CGGAACAC | 0.0144 |
